Values joined by “and” are separate entries in the source; they are usually repeats but may differ in a detail not shown here. Equal values may be shown once. Results filed as inconclusive are left out. More than one record can exist for a structure, and the calls need not agree. Active and inactive are the calls of the source. How the source made its calls: active means hit-call score of the fitted dose curve at least 0.9, where 1 is the maximum; inconclusive means response in the unintended direction; inactive means score below 0.9.

Sequence of Nuclear receptor subfamily 4 group A member 2 (Homo sapiens) (P43354 whole entry, looked up): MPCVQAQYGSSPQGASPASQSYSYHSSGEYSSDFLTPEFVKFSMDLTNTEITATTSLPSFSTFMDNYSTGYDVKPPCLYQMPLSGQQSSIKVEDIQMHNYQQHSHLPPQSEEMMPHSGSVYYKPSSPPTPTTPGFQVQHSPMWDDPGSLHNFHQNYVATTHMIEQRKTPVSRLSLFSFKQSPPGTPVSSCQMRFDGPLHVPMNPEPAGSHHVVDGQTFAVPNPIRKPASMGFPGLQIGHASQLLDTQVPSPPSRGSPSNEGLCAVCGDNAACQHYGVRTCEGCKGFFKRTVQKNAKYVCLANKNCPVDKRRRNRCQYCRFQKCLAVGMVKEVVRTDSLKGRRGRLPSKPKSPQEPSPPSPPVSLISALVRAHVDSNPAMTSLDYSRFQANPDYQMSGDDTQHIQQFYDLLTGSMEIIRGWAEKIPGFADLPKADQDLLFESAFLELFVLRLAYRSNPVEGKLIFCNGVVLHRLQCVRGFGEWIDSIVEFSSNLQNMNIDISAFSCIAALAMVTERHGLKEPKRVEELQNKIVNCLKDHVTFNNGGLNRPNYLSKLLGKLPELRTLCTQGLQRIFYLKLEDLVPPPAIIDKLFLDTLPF

This assay has as its target Nuclear receptor subfamily 4 group A member 2 (Homo sapiens) (UniProt P43354). Kind of assay: ATG_NURR1_TRANS: Attagene TRANS-FACTORIAL HepG2 Assay for human Nuclear Receptor Related Protein 1 (NURR1) (AID 2282985). The settings on record: HepG2 Attagene TRANS reporter, mRNA readout. In outline:
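Endpoint: reporter mRNA increase relative to DMSO. HepG2 cells transfected with reporter units, treated 24 h; RNA processed by RT-PCR, labelling, HpaI digestion and capillary electrophoresis.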
Regarding `O=c1c(-c2ccc(O)cc2)coc2cc(O)cc(O)c12`, the compound was classed as inactive.
Regarding `Cc1cc(F)ccc1-c1cc(N2CC[C@@H](O)[C@H]2CO)ncc1N(C)C(=O)C(C)(C)c1cc(C(F)(F)F)cc(C(F)(F)F)c1`, the compound was called inactive.
For the compound `CCCCOC(=O)c1ccc(O)cc1`, the AC50 (in general, the midpoint of the concentration-response curve, whichever way the signal moves) is 100 µM (active) and the compound was called inactive.
On to `O=C(O)Cc1cc(I)c(Oc2ccc(O)c(I)c2)c(I)c1`, for which the AC50 was 82 µM (active) and 100 µM (active).
As for `Cc1oc2c(NC(=O)c3c(Cl)cccc3Cl)cccc2c1C(C)(C)O`, the call was inactive.
For the compound `CC(=O)N1CCN(c2ccc(OC[C@H]3CO[C@](Cn4ccnc4)(c4ccc(Cl)cc4Cl)O3)cc2)CC1`, the AC50 was 43.7 µM (active).
Consider `CCCCCCCCOC(=O)c1cc(O)c(O)c(O)c1`, for which the AC50 was 24.2 µM (active).
As for `CN(C)C(=O)C1(N2CCCCC2)CCN(CC[C@@]2(c3ccc(Cl)c(Cl)c3)CN(C(=O)c3ccccc3)CCO2)CC1`, the compound was classed as inactive.
Regarding `O=C1O[C@H]([C@@H](O)CO)C(O)=C1O`, the compound was called inactive.
As to `O=C(Nc1ccc(Cl)cc1)Nc1ccc(Cl)c(Cl)c1`, the outcome was inactive.
With `O=CCCCC=O`, the compound was classed as inactive.
On the same count and under the same terms, the entry for `COc1ccc2cc(S(=O)(=O)N[C@H](CC(=O)N[C@H](Cc3ccc(CN4[C@H](C)CCC[C@@H]4C)cc3)C(=O)N(C)C(C)C)c3ccc4c(c3)OCO4)ccc2c1` is “inactive”; for `O=C(O)Cn1c(=O)n(Cc2ccc(Br)cc2F)c(=O)c2ccc(Cl)cc21` it is “inactive”.
As for `CCCCCCCCCCCC[N+](C)(C)C`, the compound was classed as inactive.
In the case of `NC(=O)c1nc(-c2cccc(-c3cc(F)ccc3OCC(F)(F)C(F)(F)F)c2)n[nH]1`, the AC50 is 50.1 µM (active).
`CC/C(=C(/CC)c1ccc(O)cc1)c1ccc(O)cc1`: the compound was called inactive.
In the case of `COCC(C)OCC(C)OCC(C)O` (stereo not drawn), the call was inactive.
Take `CN1C(=O)N(c2ccccc2Br)Cc2cnc(Nc3ccc4c(c3)OCC(CO)O4)nc21` (stereo not drawn): the compound was classed as inactive.
As for `CCN(Cc1cccnc1)C(=O)c1cccc(Cl)c1[C@]1(C)C(=O)N(Cc2ccc(OC)cc2OC)c2ccc(Cl)cc21`, the AC50 is 8.74 µM (active).
As for `O=C1CCC(C2CCCCC2)CC1`, the compound was called inactive.
For `CCO[Si](CCCNC(N)=O)(OCC)OCC`, the call was inactive.
On the same count and under the same terms, the entry for `Cc1ccc2oc(CN(Cc3ccccc3)C(=O)Nc3c(F)cc(F)cc3F)c(-c3ccc(Cl)cc3)c2c1` is “inactive”; for `O=C(OCCCCCCOC(=O)c1ccccc1)c1ccccc1` it is “inactive”; for `CC(C)(c1cc(Br)c(O)c(Br)c1)c1cc(Br)c(O)c(Br)c1` it is “inactive”.
`C[C@]12CC[C@@H]3c4ccc(O)cc4CC[C@H]3[C@@H]1CC[C@H]2O`: the result was inactive.
As for `Clc1ccccc1C(c1ccccc1)(c1ccccc1)n1ccnc1`, the compound was called inactive.
In the case of `CCCCOC(=O)CC(CC(=O)OCCCC)(OC(C)=O)C(=O)OCCCC`, the outcome was inactive.

The record behind these values is PubChem BioAssay (EPA / NIEHS).
